Screens from PubChem.
Only some compounds are listed: those with a hit (about 21% of all), similar ones and a draw of the others.
Shiga inhibitor: Shiga toxin inhibition; Vero cells, Shiga toxin protein synthesis inhibition reporter; inhibition, % at 38.7 µM; hit rate 9.2% among 290,000; in the data active means inhibition mostly above about 28%, no sharp cut-off; inactive means mostly below about 43%; further: 0% is about no effect
NS1 function inh: blocks influenza NS1 protein function. Potency, µM (series often up to 46.1 µM), for the others: at the top dose activity, positive = more growth. hit rate 0.4% among 270,000. AID 2326; calls by dose curve; further: potency means the concentration at half of the fitted maximal effect; actives are rising curves; nearly all actives have a fitted effect of over 50% in size
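In this qHTS, NS1 from influenza A is expressed in budding yeast, where it slows growth. Cells are switched from glucose to 2% galactose medium (pH 6.0, -URA), treated with compound, and growth recovery is read at OD600.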
Pf growth 96h: P. falciparum growth inhibition at 96 hours; Potency, µM (highest dose often 28.7 µM), without a hit: at the top dose activity change, negative = inhibition, hits mostly inhibitors; P. falciparum luciferase reporter growth, 96 h; hit rate 6.9% among 320,000; further: potency means the concentration at half of the fitted maximal effect; on the % scale 0 is the no-effect control and ±100 the full control effect
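Luminescence readout: decreased luciferase signal marks inhibited growth of reporter-expressing P. falciparum in infected red cells (2% hematocrit, 0.05% parasitemia final), exposed to compound two generations (96 h, 37 C, 5% CO2).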
Pf growth 48h: inhibits P. falciparum growth in the first generation, 48 h. P. falciparum luciferase growth in erythrocytes, 48 h. Potency, µM (titrated, usually from 28.7 µM), for the others: at the top dose activity change, negative = inhibition, usual class: inhibitors. hit rate 5.9% among 310,000; further: potency means the concentration at half of the fitted maximal effect; on the % scale 0 is the no-effect control and ±100 the full control effect
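Luciferase-expressing P. falciparum in infected erythrocytes (2% hematocrit, 0.1% parasitemia final) in RPMI 1640/0.5% Albumax were exposed to compound for 48 hours at 37 C, 5% CO2; growth read as luminescence.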
CHX counter: counter-screen hit for Shiga toxin inhibitors, cycloheximide. AID 2314. cell reporter, cycloheximide protein synthesis inhibition counterscreen. hit rate 12% among 300,000. max response, %; in the data active means max response mostly above about 13%, no sharp cut-off; inactive means mostly below about 14%; further: read at 38.3 µM for the half of the compounds with a filed dose; 0% is about no effect
Active calls of the source: *; [ ] = remark or other dose. Unless noted, the call rests on the fitted dose curve; in most records, active means well fitted inhibition curve with a large enough effect; inconclusive means small, poorly fitted or top-dose-only effect, or another doubt; inactive means no such curve, though single readings can be large or run the other way.

What do the screens show for `CSCCC(NC(=O)COc1ccccc1)C(=O)N1CC(C)OC(C)C1` (stereo not given)?
Pf growth 96h: -3.0%; Pf growth 48h: -7.1%

Results for COc1ccccc1CNCc1cc(Br)ccc1OC ?
Shiga inhibitor: -5.0; Pf growth 96h: inconclusive; Pf growth 48h: 11.7µM*; CHX counter: 11.7

How did C=CCNCC(=O)N1N=C(c2ccc3ccccc3c2)CC1c1ccc(OC)cc1 (stereo not given) do in these assays?
Shiga inhibitor: 25.6; Pf growth 96h: inconclusive; Pf growth 48h: inconclusive; CHX counter: 2.1

Results for O=C(Cn1c(=O)n(CCc2c[nH]c3ccccc23)c(=O)c2cccnc21)Nc1ccccc1F ?
Shiga inhibitor: -7.4; NS1 function inh: 19.9%; Pf growth 96h: -15.5%; Pf growth 48h: inconclusive; CHX counter: -0.7

What do the screens show for `CC1(C)Cc2nc3sc(C(=O)NCCO)c(N)c3cc2CO1`?
Shiga inhibitor: 51.3*; NS1 function inh: 2.5%[9.22 µM]; Pf growth 96h: -1.2%; Pf growth 48h: 215.6%; CHX counter: 19.5*

How did COc1ccccc1N(CCN1C(=O)c2cccc3cccc(c23)C1=O)C(=O)c1ccncc1 do in these assays?
Shiga inhibitor: 13.3; NS1 function inh: 1.1%; Pf growth 96h: 7.5%; Pf growth 48h: 5.2%; CHX counter: -1.9

What do the screens show for `O=C(Nc1cccc([N+](=O)[O-])c1)NC1CCCCCCC1`?
Shiga inhibitor: 81.3*; NS1 function inh: -97.8%; Pf growth 96h: -17.3%; Pf growth 48h: 38.2%; CHX counter: 32.3*

Results for CCCOc1ccc(CNC(=O)Cc2cccs2)cc1 ?
Shiga inhibitor: 108.1*; NS1 function inh: -32.2%; Pf growth 96h: inconclusive; Pf growth 48h: 71.0%; CHX counter: 45.8*

How did O=C(O)CCn1cc(-c2ccc(Cl)cc2)nc1-c1ccncc1 do in these assays?
Pf growth 96h: 62.3%; Pf growth 48h: 9.2%

Results for COc1cccc(CNS(=O)(=O)c2cc(CN3C(=O)c4cccnc4C3=O)ccc2OC)c1 ?
Shiga inhibitor: -4.5; NS1 function inh: -7.6%; Pf growth 96h: 31.7%; Pf growth 48h: 16.8%; CHX counter: 1.8

What do the screens show for `O=C(CCc1ccccc1)NC1CCS(=O)(=O)C1` (stereo not given)?
Pf growth 96h: 44.6%; Pf growth 48h: 4.5%

What do the screens show for `O=C(NC1CCCCC1)c1ccc(CNc2ccccc2)o1`?
Shiga inhibitor: -3.1; NS1 function inh: -14.6%; Pf growth 96h: 93.8%; Pf growth 48h: 5.4%; CHX counter: 1.5

Results for CC1CCN(C(=O)COc2cccc3c2CCN(C)C3=O)CC1 ?
Shiga inhibitor: 17.4; Pf growth 96h: inconclusive; Pf growth 48h: 0.3%; CHX counter: 17.9

How did CCN1CCCC1CNC(=O)C1CCN(Cc2nc(-c3cccc(Br)c3)oc2C)CC1 (stereo not given) do in these assays?
Shiga inhibitor: -8.1; NS1 function inh: 2.8%; Pf growth 96h: inconclusive; Pf growth 48h: 6.57µM*; CHX counter: 1.8

What do the screens show for `C/C=C\C(=O)Nc1cccc(C2=NOC3(C2)C[C@@H](C(N)=O)N(C(=O)CC(c2ccccc2)c2ccccc2)C3)c1` (stereo not given in full)?
Shiga inhibitor: -7.8; NS1 function inh: -11.3%; Pf growth 96h: 13.1µM*; Pf growth 48h: 10.4µM*; CHX counter: -2.6

What do the screens show for `O=C(Nc1cccc(-c2nc3cccnc3s2)c1)c1ccc(Cl)nc1`?
Shiga inhibitor: 21.5; NS1 function inh: 1.6%; Pf growth 96h: inconclusive; Pf growth 48h: inconclusive; CHX counter: 6.7

Results for O=C(Nc1ccc(N2CCOCC2)c(Cl)c1)c1ccc([N+](=O)[O-])o1 ?
Shiga inhibitor: 17.0; NS1 function inh: -39.0%; Pf growth 96h: 14.1%; Pf growth 48h: 10.4µM*; CHX counter: 18.9*

What do the screens show for `c1ccc(N/N=C(\Cc2ncc[nH]2)c2ccccc2)cc1`?
Shiga inhibitor: 28.6; Pf growth 96h: 9.28µM*; Pf growth 48h: inconclusive; CHX counter: 7.7

What do the screens show for `CN(C)c1ccc(C(=O)OCc2ccccc2)cc1`?
Shiga inhibitor: 50.8; NS1 function inh: -2.6%; Pf growth 96h: 57.5%; CHX counter: 35.1*

How did Nc1c(-c2ccccc2)n[nH]c1-c1ccccc1 do in these assays?
Shiga inhibitor: 78.3*; NS1 function inh: -48.3%; Pf growth 96h: 8.1%; Pf growth 48h: 102.4%; CHX counter: 31.2*

What do the screens show for `O=C(CCNC(=O)N1CCn2c1nc1ccccc12)NCc1ccc(F)cc1`?
Shiga inhibitor: 13.0; NS1 function inh: -1.8%; Pf growth 96h: -0.4%; Pf growth 48h: 16.2%; CHX counter: -4.1

Results for COc1ccccc1CN(C)CC(=O)Nc1ccccc1-c1ccccc1 ?
Shiga inhibitor: 2.0; Pf growth 96h: inconclusive; Pf growth 48h: inconclusive; CHX counter: 14.8*

Results for CCOc1ccccc1OCC(=O)NCc1ccco1 ?
Shiga inhibitor: -8.5; NS1 function inh: -15.4%; Pf growth 96h: inconclusive; Pf growth 48h: -5.6%; CHX counter: -3.5

How did CCOc1ccc(OCCCC(=O)ON=C(N)c2ccccc2C)cc1 do in these assays?
Pf growth 96h: -21.9%; Pf growth 48h: -20.1%

What do the screens show for `O=C(COC(=O)C1CC2C=CC1C2)Nc1ccccc1F` (stereo not given)?
Shiga inhibitor: 71.9*; NS1 function inh: -4.1%; Pf growth 96h: 86.9%; Pf growth 48h: 207.9%; CHX counter: 38.3*

Results for CC(C)(C)N=C1NN=C(c2ccc(Cl)cc2)CS1 ?
Shiga inhibitor: 91.1*; NS1 function inh: 3.6%; Pf growth 96h: -70.6%; Pf growth 48h: -57.8%; CHX counter: 70.2*

How did COc1ccc(NC(=O)CSc2ccc(-c3cccnc3)nn2)cc1 do in these assays?
Shiga inhibitor: -5.8; NS1 function inh: 4.5%; Pf growth 96h: inconclusive; Pf growth 48h: inconclusive; CHX counter: -2.8

How did CCc1cc(C(=O)Nc2cc(S(=O)(=O)N(CC)CC)ccc2N2CCN(C)CC2)sc1C do in these assays?
Pf growth 96h: 2.62µM*; Pf growth 48h: inconclusive

How did COc1ccc(CCNC(=O)COc2cccc(-n3cnnn3)c2)cc1 do in these assays?
Pf growth 96h: -9.4%; Pf growth 48h: 38.8%

What do the screens show for `C=C(C)COc1ccc(-c2[nH]ncc2-c2ccccc2OC)c(O)c1`?
Shiga inhibitor: -18.3; NS1 function inh: -112.5%; Pf growth 96h: 11.9%; Pf growth 48h: 3.29µM*; CHX counter: -5.5

How did CCOc1ccc(N2CC(C(=O)NCCc3c[nH]c4ccc(C)cc34)CC2=O)cc1 (stereo not given) do in these assays?
Shiga inhibitor: -5.1; NS1 function inh: 12.2%; Pf growth 96h: 26.1%; Pf growth 48h: -16.9%; CHX counter: -5.6
